39 sequences from the supplement of paper PMC6555819 can be followed below.

The experiment deals with LXRa homodimer (NR concentration 270 nM). As to the kind of experiment: PBM binding z-score (relative to random genomic background probes); higher = stronger binding; sequences stand for … in GC…GCGATTGACAGCGTAGAATGAAGG
In outline: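 Ligand-free nuclear receptor dimers were bound for 1 h to custom Agilent 4×180K protein-binding microarrays. Detection used antibodies against each partner (one per run). Binding z-scores rest on regression-normalized fluorescence, with random background probes as the reference.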
For the sequence CCAGACAGGTGAGAAGGGAACTCAGCCTCGATTA, the PBM binding z-score is 0.111.

Consider TAGACTAGGTCATTGGGCCAGTATAGTACGCATC, for which the PBM binding z-score turned out to be 0.548.

As for GCGACTGGCGCAAAGCAGGTTACCATAAGGTTGG, the PBM binding z-score was -0.662.

The sequence CATACTGGGCCAAAGGTCATTGATTCCAATGCTC displayed a PBM binding z-score of 4.2.

Consider CCTAATGGGCCAAAAAGGTCATTGATGCCGATAA, for which the PBM binding z-score amounted to 3.21.

In turn, CCTAGTTGGTCAGGAGGTCACACCCCGGATATGA came in with a PBM binding z-score of 2.07.

For ACAGACAGGTGAGTGAACGTAACTCAGCTGGACG, the PBM binding z-score was -0.561.

With TGAATGAGGTTCAAGATCAGGGAACGTGGCGTCG, the PBM binding z-score is -0.757.

Sequence CCGACTGGGGGAAGGTTACCATAACGCACAGCCA returned a PBM binding z-score of 0.199.

Turning to TAGCCTAGGTCAGATCGCGCCAGTATACGCTATA, the PBM binding z-score is -0.15.

The sequence CGAACGAGGCCATGAGTTGATAGCAAATGCCGAT registered a PBM binding z-score of -0.636.

The sequence TCTTGTAGATCAACAGAGGTTAAGAAAGTGCGCT displayed a PBM binding z-score of 0.564.

GCTCGGAGGACAAGGTCAGAGCCTTGTCCGTAGA returned a PBM binding z-score of -0.456.

ATCGAAAGGTCGTGAGGTGAGTATGCAGAAAGGC had a PBM binding z-score of 0.302.

Sequence CCTGCTAGGTCATGATCAGCTAATCTACAGTATG displayed a PBM binding z-score of 0.02.

In the case of CCTCGGAGGACAACAGGTGGTCAGAGCTGCCAGA, the PBM binding z-score is -0.443.

For the sequence CCGAGTAGGTCATGGGGCATTCAGGCAACGGTGA, the PBM binding z-score is 0.422.

For CGTCAAAGTTCAAGGTAACGTACCAGAAAGCAGC, the PBM binding z-score was 3.17.

Sequence CGAACTAGGTCACTGACAGGACAGTGAATAGTAA yielded a PBM binding z-score of -0.0136.

For the sequence CCTACTGGGCCACGAAAGGTCATTGCTTCAGTGA, the PBM binding z-score amounted to 5.24.

For CAAACTAGATCACCGGAAGGTCAAAGTCCGCATG, the PBM binding z-score was found to be 3.33.

CCTAGTTGGTCAATGTCACACACGCTATAGGTAC registered a PBM binding z-score of 0.613.

Consider CCTACTGGGCCATCACGTCATTGATATCAACGTT, for which the PBM binding z-score is -0.158.

Take GCGACTGGGGCAAAGCAGGTTACCATAAGGTTGG: the PBM binding z-score was -0.593.

For the sequence TCTGCTAGGTCAACGATGGTCAGCTACTCTGCTA, the PBM binding z-score was -0.273.

For ACAAGCAGGCCAAGGGTCACTCAAGATTAGTCCG, the PBM binding z-score was 0.0513.

Turning to CCTAGCAGGCCAAGGTCACTCAAGCATTTCGCTT, the PBM binding z-score was found to be 0.474.

Sequence TCTCGGAGGACACGAAGGTCAGACCTTTCCAGAG returned a PBM binding z-score of 0.373.

Sequence GTACCAAGGTGAATAGGTCGTTAATGAGTAGGCG returned a PBM binding z-score of -0.0766.

For the sequence TCTATTAGTTGATGGGCAACCGACGAGTCCGTTT, the PBM binding z-score is -0.0154.

CGAACTAGGGCATCCAGGACAGTGAATACATTGA: the PBM binding z-score is -0.3.

With TTACCTAGGTGAAGGTCGTTGATCCCTCTGTAGA, the PBM binding z-score was -0.334.

Consider CGGACTGGGGCAAGGTTACCATAACGCACAGCCA, for which the PBM binding z-score was -0.284.

Consider ACTATTAGTTGACTTAGGGCAACCGTTACGACGC, for which the PBM binding z-score came to 0.268.

CCGACTGGGGCTAAGGTTACCATACTCAGTACGA: the PBM binding z-score is -0.428.

Consider AGAACGAGGGCATGCTGAGTTGATAGCAGAGTAG, for which the PBM binding z-score was -0.52.

Sequence ATATGTAGGTTATCGGTTCATTCAGTTTGCGCAT gave a PBM binding z-score of 1.33.

TCATATAGGTAAACAGTTGAAAGTCCGTAAGTTA displayed a PBM binding z-score of 0.508.

In turn, CAAACTACGTCACCGGAAGGTCAAAGTCCGCATG came in with a PBM binding z-score of 3.72.
